Compound activity as filed in PubChem BioAssay.
This is a sample that favours compounds with a hit; in the whole collection about 32% have one here.
CYP2C19 act – human CYP2C19 activators, primary screen, biochemical, luminescence; Cytochrome P450 2C19 (Homo sapiens), P33261; recombinant CYP2C19, luciferin-H EGE luminescence; stronger effect = higher value; 0 = fully inhibited enzyme, 1 = untreated enzyme; activation factor at 5 µM; 96,000 tested, under 10 active;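 active = activation factor of at least 2 at 5 µM in the primary screen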;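 note: 0 = wells with 2.5 mM tranylcypromine and 1 = vehicle-only wells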
CYP2C9 inh – blockers of cytochrome P450 2C9 activity – biochemical, luminescence, ADME assay, primary screen; CYP2C9 Supersomes, luciferin-H conversion; AID 777, 2007; 20% of 96,000 active; inhibition, % at 5 µM;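 active = blocking of liver enzyme CYP2C9 beyond about 50% at 5 µM, limit read from the data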
Target sequence (P11712 whole entry, looked up): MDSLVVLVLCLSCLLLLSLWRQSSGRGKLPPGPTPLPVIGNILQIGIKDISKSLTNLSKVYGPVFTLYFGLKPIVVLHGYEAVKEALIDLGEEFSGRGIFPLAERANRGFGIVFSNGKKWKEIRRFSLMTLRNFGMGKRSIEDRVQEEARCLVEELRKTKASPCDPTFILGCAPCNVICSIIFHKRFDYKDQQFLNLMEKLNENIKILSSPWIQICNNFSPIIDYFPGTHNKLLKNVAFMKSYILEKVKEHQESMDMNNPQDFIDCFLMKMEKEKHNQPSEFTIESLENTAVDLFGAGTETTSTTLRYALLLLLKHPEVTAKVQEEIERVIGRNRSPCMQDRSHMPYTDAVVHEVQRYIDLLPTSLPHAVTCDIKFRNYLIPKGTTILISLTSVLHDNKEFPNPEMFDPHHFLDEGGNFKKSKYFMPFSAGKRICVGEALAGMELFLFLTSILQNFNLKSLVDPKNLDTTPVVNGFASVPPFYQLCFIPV
PostGolgi yeast – phenotypic screen on post-Golgi transport, primary screen | inhibition, % at 10 µM | 0.9% of 98,000 active | post-Golgi transport phenotypic cell assay;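 note: yeast cells grown in 1536-well plates; yeast grown about 18 h at 30C before absorbance read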
CYP2C9 act – human CYP2C9 activators, primary screen, biochemical, luminescence; Cytochrome P450 2C9 (Homo sapiens), P11712; recombinant CYP2C9, luciferin-H conversion; stronger effect = higher value; factor 1 = untreated enzyme, 0 = blocked; activation factor at 5 µM; 1.4% of 96,000 active;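 active = activation factor of 2 or more for CYP2C9 at a 5 µM dose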;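 note: 0 = sulfaphenazole-blocked wells and 1 = vehicle-only wells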
PostGolgi ctrl – growth inhibition of yeast control strain, primary screen, counter-screen for post-Golgi transport modulator project. efflux-deficient yeast background strain, growth absorbance A615, 16 h. inhibition, % at 10 µM. 5% of 98,000 active
CYP2C19 inhib – blockers of cytochrome P450 2C19 activity – biochemical, luminescence, ADME assay, primary screen. P33261. CYP2C19 Supersomes, luciferin-H EGE luminescence, 30 min. inhibition, % at 5 µM. 21% of 96,000 active. AID 778, 2007;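 active = CYP2C19 inhibition above a set limit at 5 µM in the primary screen, cut at about 50% in these data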;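 note: plate controls were negative control wells for no effect and 2.5 mM tranylcypromine positive control for full effect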
* marks the source's active call; other numbers are inactive results; · = no result shown. Cut-off read from the data, not from the text of the source, unless noted: active = inhibition above about 30%; inactive = the rest.

SMILES	CYP2C19 act	CYP2C9 inh	PostGolgi yeast	CYP2C9 act	PostGolgi ctrl	CYP2C19 inhib
CN1CCN(C(=S)Nc2ccccc2Cl)CC1	1	9.3	1.6	0.9	2.4	3.0
CC(/C=N/n1c(-c2ccccc2)n[nH]c1=S)=C\c1ccco1	1	11.7	2.8	0.9	17.9	-3.2
O=S(=O)(NCCc1ccccc1)c1cccc(S(=O)(=O)N2CCOCC2)c1	0.1	61.0*	-9.6	0.4	3.9	89.0*
Cc1cccnc1N(C(=O)Nc1ccccc1)C1=NCC(C)(C)S1	1.1	3.0	5.2	1	2.4	-5.4
O=C(CSCSCC(=O)Nc1ccc2c(c1)OCO2)Nc1ccc2c(c1)OCO2	0.6	79.7*	5.7	0.2	5.9	35.1
COc1ccc(C2CC(c3ccccc3)n3nnnc3N2)cc1 (configuration not stated)	0	87.3*	-2.9	0.1	-1.0	98.4*
Cc1nc(NCCc2ccccc2)c2oc3ccccc3c2n1	0.7	48.5	18.2	0.5	51.4*	31.0
Nc1cc(N)c(OCC(F)(F)F)cc1OCC(F)(F)F	0.3	54.9*	30.3*	0.5	-1.9	74.5*
C/C(=N\n1nnnc1Nc1ccccc1)c1ccc(N)cc1	0.7	20.7	-2.4	0.8	-5.0	27.0
O=C(Nc1nncs1)c1c(F)c(F)c(F)c(F)c1F	0.8	3.8	-11.4	1	-6.7	16.7
Cc1ccccc1NS(=O)(=O)c1cccc(-c2nnc(-c3ccccc3)o2)c1	0.9	36.7	-10.7	0.6	0.9	11.9
Fc1ccc(-c2cc3nc4c(c(N5CCOCC5)n3n2)CCCC4)cc1	0.9	21.3	18.8	0.8	57.1*	9.6
COc1cc(NS(=O)(=O)c2ccc(NC(=O)COc3ccccc3Cl)cc2)nc(OC)n1	0.1	95.9*	-15.3	0	3.4	85.8*
Cc1[nH]c2c(C)cccc2c(=O)c1Br	1	-20.3	7.7	1.2	2.6	-3.2
CC1CCc2c(sc(N)c2C(=O)OC(C)C)C1 (configuration not stated)	0.9	-44.0	0.8	1.4	6.2	10.0
CNS(=O)(=O)c1ccc(OC)c(-c2nnc3c4ccccc4c(C)nn23)c1	1	-5.3	-1.1	1.1	-2.8	-3.3
CNC(=O)c1nnn(Cc2ccccc2)c1NC(C)=O	1	0.6	2.2	1	10.7	-1.5
CCN(CC)S(=O)(=O)c1ccc(NC(=O)COC(=O)c2ccc(Br)o2)cc1	0.8	67.2*	-5.4	0.3	25.7	20.8
NS(=O)(=O)c1ccc(S(=O)(=O)NCCc2ccccc2)cc1	0.2	11.8	-11.2	0.9	-1.6	85.0*
COC(=O)C1=C(C)N(C)C(C)=C(C(=O)OC)C1c1ccc(C(=O)OC)cc1	0	92.1*	4.9	0.1	17.2	96.7*
CCCC(=O)Oc1ccccc1C1SCc2cc(C)c(C)cc2CS1	1	9.5	-1.0	0.9	-3.5	-4.0
CCn1nccc1C(=O)Nc1ccc(Cl)cn1	0.4	22.5	-9.6	0.8	1.0	58.6*
COc1cccc2cc(C(=O)N3CCN(c4ccccc4F)CC3)c(=O)oc12	0.6	50.7*	-2.8	0.5	6.5	35.7
O=C(O)c1ccc(NC(=S)NC(NC(=O)c2ccco2)C(Cl)(Cl)Cl)cc1 (configuration not stated)	1	-6.9	3.6	1.1	-6.3	-1.3
Cn1c(SCC(=O)N2CCN(S(=O)(=O)c3ccc(Cl)cc3)CC2)nc2ccccc21	0.4	-103.2	-7.6	2*	6.1	57.6*
SMILES	CYP2C19 act	CYP2C9 inh	PostGolgi yeast	CYP2C9 act	PostGolgi ctrl	CYP2C19 inhib
Cc1nc2ncnn2c(N2CCCC(C(=O)Nc3ccc4c(c3)CCC4)C2)c1C (configuration not stated)	0.5	65.5*	0.8	0.3	16.2	47.8
Cc1[nH]c2ccccc2c1Cc1nnc(SCC(=O)NCc2ccco2)o1	0.5	-157.7	-12.3	2.6*	0.1	46.7
COC(=O)c1cc(C#N)c(Oc2ccc(F)cc2)nc1C	0.5	0.6	2.2	1	-2.3	53.6*
COc1ccc(N(C)C(=O)CCS(=O)(=O)c2cccc3nonc23)c(OC)c1	0.4	8.8	-1.1	0.9	33.6*	63.7*
COc1ccc(C2C(C(=O)NCC3CCCO3)c3cc(OC)c(OC)cc3C(=O)N2C)cc1OC (configuration not stated)	0.6	12.5	5.7	0.9	21.9	42.2
Clc1ccc(Cc2noc(Cc3ccccc3)n2)cc1Cl	0.9	-11.8	-3.5	1.1	5.2	14.9
c1csc(Cn2nnnc2CN2CCN(c3nc4ccccc4s3)CC2)c1	1	11.7	-9.3	0.9	28.6	-0.2
CCOC(=O)N1CCC(N2Cc3cccc(C(=O)Nc4ccc(F)cc4)c3C2=O)CC1	0.6	89.7*	-5.9	0.1	8.6	43.7
CCOC(=O)CSc1nc2cc(C(=O)OC)ccc2c(=O)n1CCN1CCOCC1	0.3	11.7	4.0	0.9	-9.0	69.0*
COC(=O)c1ccc(CSc2nc(N3CCOCC3)c3c(c2C#N)CC(C)(C)OC3)o1	0.3	97.8*	8.0	0	18.9	68.6*
O=C(COc1ccc(Cl)cc1)N/N=C/CCc1ccccc1	0.5	0.4	-3.8	1	9.2	51.8*
Cc1ccc(C)c2[nH]c(=O)c(CCNC(=O)c3cc4ccccc4o3)cc12	0.5	51.5*	-7.8	0.5	4.8	46.3
COc1cccc(NC(=O)N(Cc2cc3cc(C)cc(C)c3[nH]c2=O)CC2COCCO2)c1 (configuration not stated)	0.7	56.7*	-0.3	0.4	-5.7	28.8
CCOC(=O)CCCNC(=O)COC(=O)c1cccc(C)c1O	0.3	47.4	-0.3	0.5	-6.0	67.2*
NC(=O)NC(=O)CSc1cccc(C(F)(F)F)c1	·	·	6.7	·	6.9	·
CNC(=O)NC(=O)CSc1ncc(C(F)(F)F)cc1Cl	1	-20.8	-3.2	1.2	7.7	0.6
COc1ccc(CCNC(=S)Nc2ccccc2C)cc1	0.5	23.6	-4.0	0.8	0.1	47.8
COc1ccc(OC)c(NC(=O)CN(c2ccc(C(C)C)cc2)S(=O)(=O)c2c(C)noc2C)c1	0.3	94.0*	-9.8	0.1	5.8	74.8*
